Source: PubChem BioAssay (Tox21)
Results filed as inconclusive are left out. Active and inactive are the calls of the source. Unless noted, calls come from the whole dose curve; as a rule, active = well fitted curve in the direction sought with a large enough effect in the repeat runs; inconclusive = weak or mixed curves; inactive = no such curve, though single readings can be large; an effect the other way counts as inactive or inconclusive.

Key:
[1] = qHTS assay to identify small molecule antagonists of the sonic hedgehog signaling (Shh) pathway (AID 1259369; calls by dose curve; note: nearly all actives have a fitted effect of over 45% in size; note: potency is the fitted concentration of half-maximal effect)
Outline: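 For antagonist detection, the reporter line received test compounds together with conditioned medium, incubated 24hr at 37 C, 5% CO2, then luminescence was recorded following 30min room-temperature luciferase reagent incubation.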

[2] = qHTS assay to identify small molecule agonists of the androgen receptor (AR) signaling pathway in the presence of an antagonist - cell viability counter screen (AID 1259379);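 note: MDA-kb2 human breast cancer cells carrying an MMTV luciferase reporter; series mostly up to about 92 µM; nearly all actives have a fitted effect of over 25% in size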
Outline: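 Seed MDA-kb2 at 3,000 cells/well; incubate 5 hr, 37C, 0% CO2. Add nilutamide to 3.0uM final, then pin compounds at 15 concentrations. Incubate 16 hr. Add CellTiter-Fluor at 15 hr, read fluorescence after 1 hr.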

[3] = qHTS assay to identify small molecule agonists of the estrogen receptor beta (ER-beta) signaling pathway - cell viability counter screen (AID 1259380); note: nearly all actives have a fitted effect of over 30% in size
Outline: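 CellTiter-Glo read, 30 min RT, same wells as bla assay; cells ER-beta-UAS-bla HEK293T; 16 hr compound, 37C; medium 2% charcoal-stripped FBS.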

[4] = target: Estrogen receptor (Homo sapiens) (UniProt P03372); assay: qHTS assay to identify small molecule agonists of the estrogen receptor alpha (ER-alpha) signaling pathway in the presence of an antagonist (AID 1259383; calls by dose curve; note: top concentration of the series differs between compounds; nearly all actives have a fitted effect of over 15% in size)
Estrogen receptor (Homo sapiens), sequence (P03372 whole entry, looked up): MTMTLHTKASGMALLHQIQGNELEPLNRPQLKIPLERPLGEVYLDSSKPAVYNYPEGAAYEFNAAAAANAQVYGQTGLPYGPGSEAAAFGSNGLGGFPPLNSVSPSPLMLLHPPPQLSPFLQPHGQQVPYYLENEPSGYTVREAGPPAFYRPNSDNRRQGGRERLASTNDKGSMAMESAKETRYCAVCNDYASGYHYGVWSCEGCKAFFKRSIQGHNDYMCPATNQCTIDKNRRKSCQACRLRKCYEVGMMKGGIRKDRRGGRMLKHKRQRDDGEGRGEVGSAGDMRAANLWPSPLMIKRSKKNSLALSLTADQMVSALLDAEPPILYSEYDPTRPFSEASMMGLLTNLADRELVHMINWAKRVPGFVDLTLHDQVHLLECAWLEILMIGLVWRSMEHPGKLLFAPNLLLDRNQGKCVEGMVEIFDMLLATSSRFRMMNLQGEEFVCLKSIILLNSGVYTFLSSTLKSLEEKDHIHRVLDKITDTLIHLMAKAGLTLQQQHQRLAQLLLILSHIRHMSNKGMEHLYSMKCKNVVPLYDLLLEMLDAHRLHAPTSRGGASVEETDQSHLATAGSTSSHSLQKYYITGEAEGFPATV
Outline: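 Stably transfected VM7Luc4E2 reporter cells, kept 5 days in charcoal-stripped serum, received ICI-182,780 at 10.0nM final before compound addition. Following 22hr incubation at 37C and 5% CO2, luciferase signal was read by luminescence.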

[5] = qHTS assay to identify small molecule agonists of the estrogen receptor alpha (ER-alpha) signaling pathway in the presence of an antagonist - cell viability counter screen (AID 1259386);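 note: series mostly up to about 92 µM; cells exposed to compounds for 22 h at 37 °C before the viability read; nearly all actives have a fitted effect of over 30% in size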
Outline: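 Viability counter screen using VM7Luc4E2 (full-length ER-alpha, four ERE-luciferase). The cells were treated with compounds alongside ICI-182,780 10.0nM for 22hr, and live-cell protease fluorescence was quantified with CellTiter-Fluor.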

[6] = target: Progesterone receptor (Homo sapiens) (UniProt P06401); assay: qHTS assay to identify small molecule agonists of the progesterone receptor (PR) signaling pathway (AID 1346784; calls by dose curve; note: nearly all actives have a fitted effect of over 30% in size)
Progesterone receptor (Homo sapiens), sequence (P06401 whole entry, looked up): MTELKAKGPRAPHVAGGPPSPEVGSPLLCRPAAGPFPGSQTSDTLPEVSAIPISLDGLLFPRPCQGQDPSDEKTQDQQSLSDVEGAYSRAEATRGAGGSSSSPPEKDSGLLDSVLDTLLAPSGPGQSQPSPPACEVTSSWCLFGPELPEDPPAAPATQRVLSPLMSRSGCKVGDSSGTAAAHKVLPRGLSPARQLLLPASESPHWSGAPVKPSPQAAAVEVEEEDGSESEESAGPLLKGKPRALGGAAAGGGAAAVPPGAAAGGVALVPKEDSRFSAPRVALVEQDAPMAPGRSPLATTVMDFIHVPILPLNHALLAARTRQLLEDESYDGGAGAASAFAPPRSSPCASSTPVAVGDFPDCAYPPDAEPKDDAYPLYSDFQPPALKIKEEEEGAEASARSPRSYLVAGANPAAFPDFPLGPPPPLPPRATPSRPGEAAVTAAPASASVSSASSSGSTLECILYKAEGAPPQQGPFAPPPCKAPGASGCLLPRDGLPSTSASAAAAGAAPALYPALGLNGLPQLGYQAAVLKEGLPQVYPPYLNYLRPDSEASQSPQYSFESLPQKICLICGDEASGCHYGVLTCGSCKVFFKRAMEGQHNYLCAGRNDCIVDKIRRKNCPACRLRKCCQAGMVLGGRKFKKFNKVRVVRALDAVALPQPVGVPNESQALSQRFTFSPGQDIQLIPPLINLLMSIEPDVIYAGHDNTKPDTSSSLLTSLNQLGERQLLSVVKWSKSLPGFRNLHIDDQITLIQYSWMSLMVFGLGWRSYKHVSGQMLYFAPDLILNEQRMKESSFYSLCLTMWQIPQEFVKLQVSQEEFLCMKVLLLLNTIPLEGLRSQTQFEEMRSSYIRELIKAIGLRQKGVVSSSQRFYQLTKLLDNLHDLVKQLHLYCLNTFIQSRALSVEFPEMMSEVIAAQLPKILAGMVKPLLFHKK
Outline: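 Reporter assay, GripTite PR-UAS-bla HEK 293T cells: 16 hr exposure to DMSO-dissolved compounds at 37C, 5% CO2, in steroid-depleted (2% charcoal-stripped FBS) medium; beta-lactamase measured by FRET fluorescence.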

[7] = target: Progesterone receptor (Homo sapiens) (UniProt P06401); assay: qHTS assay to identify small molecule antagonists of the progesterone receptor (PR) signaling pathway (AID 1346795; active = well fitted inhibition curve with a large enough effect in the signal ratio in the repeat runs, not every such curve was filed as active; the % refers to the signal ratio)
Outline: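 Stimulus R5020 at 1 nM final; cells HEK293T PR-UAS-bla; medium with 2% charcoal-stripped FBS; compound exposure 16 hr at 37C, 5% CO2; detection by FRET beta-lactamase substrate, 2 hr, room temperature.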

[8] = qHTS assay to identify small molecule antagonists of the progesterone receptor (PR) signaling pathway - cell viability counter screen (AID 1346798); note: series mostly up to about 92 µM; nearly all actives have a fitted effect of over 50% in size
Outline: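 In the same plates used for the beta-lactamase readout, cell viability of compound- and R5020-treated PR-UAS-bla HEK293T cells (16 hr, 37C) was assessed by CellTiter-Glo luminescence.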

[9] = qHTS assay to identify small molecule agonists of the progesterone receptor (PR) signaling pathway - cell viability counter screen (AID 1346799; calls by dose curve; note: nearly all actives have a fitted effect of over 45% in size)
Outline: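 Multiplexed viability read: CellTiter-Glo luminescence, 30 min RT, following LiveBLAzer FRET measurement on PR-UAS-bla HEK293T cells exposed to compounds 16 hr.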

[10] = qHTS assay to identify small molecule antagonists of the TGF-beta/Smad signaling pathway - cell viability counter screen (AID 1346824); note: nearly all actives have a fitted effect of over 50% in size
Outline: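 Cytotoxicity counter-screen run in the same wells as the beta-lactamase Smad reporter read: CellTiter-Glo luminescence after 30 min at room temperature. HEK 293T SBE-bla cells had 5 hr compound exposure at 37 C with TGF-beta1 (0.25 ng/mL stock).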

[11] = qHTS assay to identify small molecule agonists of the TGF-beta/Smad signaling pathway - cell viability counter screen (AID 1346829); note: top concentration of the series differs between compounds; nearly all actives have a fitted effect of over 45% in size
Outline: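 Tox21 qHTS format: SBE-bla HEK 293T cells treated with DMSO-dissolved compounds for 5 hr; CellTiter-Glo luminescence after 30 min at room temperature.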

[12] = qHTS assay to identify small molecule agonists of the TGF-beta/Smad signaling pathway (AID 1346859; active = well fitted activation curve with a large enough effect in the signal ratio in the repeat runs, not every such curve was filed as active; the % refers to the signal ratio; note: series mostly up to about 77 µM)
Outline: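 Screening used HEK 293T SBE-bla cells at 4,000/well. Test agents: 5 hr, 37 C. Detection: FRET substrate, 2 hr RT, then excitation 405 nm with emissions at 460 and 530 nm.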

[13] = target: Thyrotropin-releasing hormone receptor (Homo sapiens) (UniProt P34981); assay: qHTS assay to identify small molecule antagonists of the thyrotropin-releasing hormone receptor (TRHR) signaling pathway (AID 1346877; active = well fitted inhibition curve with a large enough effect in the repeat runs, not every such curve was filed as active; note: series mostly up to about 51 µM)
Thyrotropin-releasing hormone receptor (Homo sapiens), sequence (P34981 whole entry, looked up): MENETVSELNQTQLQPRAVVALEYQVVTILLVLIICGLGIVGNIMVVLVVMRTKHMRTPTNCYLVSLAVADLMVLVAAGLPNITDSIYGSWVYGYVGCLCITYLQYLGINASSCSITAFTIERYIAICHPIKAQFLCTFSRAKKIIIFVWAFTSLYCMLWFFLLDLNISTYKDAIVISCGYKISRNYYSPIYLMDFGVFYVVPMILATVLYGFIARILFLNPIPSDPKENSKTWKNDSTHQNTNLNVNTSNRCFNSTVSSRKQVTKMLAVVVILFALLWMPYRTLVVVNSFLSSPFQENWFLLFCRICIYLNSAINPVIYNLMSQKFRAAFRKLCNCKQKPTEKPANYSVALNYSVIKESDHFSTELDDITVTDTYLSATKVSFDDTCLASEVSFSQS
Outline: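 Following an 18 h incubation at 37 °C and a 2 h calcium dye load, TRHR-HEK293 cells were exposed to compound (5 min, room temperature) and challenged with TRH, 1 nM final.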

[14] = target: Estrogen receptor beta (Homo sapiens) (UniProt Q92731); assay: qHTS assay to identify small molecule agonists of the estrogen receptor beta (ER-beta) signaling pathway (AID 1259377; active = well fitted activation curve with a large enough effect in the signal ratio in the repeat runs, not every such curve was filed as active; the % refers to the signal ratio)
Estrogen receptor beta (Homo sapiens), sequence (Q92731 whole entry, looked up): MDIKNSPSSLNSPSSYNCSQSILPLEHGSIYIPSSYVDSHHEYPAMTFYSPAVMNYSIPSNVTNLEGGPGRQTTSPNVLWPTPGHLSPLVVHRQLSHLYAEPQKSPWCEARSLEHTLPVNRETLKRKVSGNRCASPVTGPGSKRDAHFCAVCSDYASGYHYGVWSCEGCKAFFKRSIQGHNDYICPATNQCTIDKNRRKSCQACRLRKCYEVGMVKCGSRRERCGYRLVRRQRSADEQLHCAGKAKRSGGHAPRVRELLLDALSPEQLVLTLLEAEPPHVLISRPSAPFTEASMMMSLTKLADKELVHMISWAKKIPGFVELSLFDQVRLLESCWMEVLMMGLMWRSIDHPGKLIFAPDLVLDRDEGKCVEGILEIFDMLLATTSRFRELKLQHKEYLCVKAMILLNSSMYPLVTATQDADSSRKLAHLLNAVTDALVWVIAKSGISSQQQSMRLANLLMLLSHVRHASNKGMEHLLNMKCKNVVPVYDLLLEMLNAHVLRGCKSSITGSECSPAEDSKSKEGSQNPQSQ
Outline: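 Reporter cells (HEK293T, ER-beta-UAS-bla) receive compounds or DMSO after a 6 hr pre-incubation. They then incubate 16 hr at 37C/5% CO2, and fluorescence from LiveBLAzer B/G substrate is measured after 2 hours at room temperature.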

[15] = target: Estrogen receptor beta (Homo sapiens) (UniProt Q92731); assay: qHTS assay to identify small molecule antagonists of the estrogen receptor beta (ER-beta) signaling pathway (AID 1259378; active = well fitted inhibition curve with a large enough effect in the signal ratio in the repeat runs, not every such curve was filed as active; the % refers to the signal ratio; note: potency is the fitted concentration of half-maximal effect)
Outline: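 Antagonist mode: compounds added to beta-lactamase reporter HEK293T ER-beta-UAS cells stimulated with E2 (1nM final), 16 hr at 37C. LiveBLAzer B/G FRET substrate, 2 hours room temperature, fluorescence read-out.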

[16] = target: Androgen receptor (Homo sapiens) (UniProt P10275); assay: qHTS assay to identify small molecule agonists of the androgen receptor (AR) signaling pathway in the presence of an antagonist (AID 1259381; calls by dose curve; note: nearly all actives have a fitted effect of over 15% in size)
Androgen receptor (Homo sapiens), sequence (P10275 whole entry, looked up): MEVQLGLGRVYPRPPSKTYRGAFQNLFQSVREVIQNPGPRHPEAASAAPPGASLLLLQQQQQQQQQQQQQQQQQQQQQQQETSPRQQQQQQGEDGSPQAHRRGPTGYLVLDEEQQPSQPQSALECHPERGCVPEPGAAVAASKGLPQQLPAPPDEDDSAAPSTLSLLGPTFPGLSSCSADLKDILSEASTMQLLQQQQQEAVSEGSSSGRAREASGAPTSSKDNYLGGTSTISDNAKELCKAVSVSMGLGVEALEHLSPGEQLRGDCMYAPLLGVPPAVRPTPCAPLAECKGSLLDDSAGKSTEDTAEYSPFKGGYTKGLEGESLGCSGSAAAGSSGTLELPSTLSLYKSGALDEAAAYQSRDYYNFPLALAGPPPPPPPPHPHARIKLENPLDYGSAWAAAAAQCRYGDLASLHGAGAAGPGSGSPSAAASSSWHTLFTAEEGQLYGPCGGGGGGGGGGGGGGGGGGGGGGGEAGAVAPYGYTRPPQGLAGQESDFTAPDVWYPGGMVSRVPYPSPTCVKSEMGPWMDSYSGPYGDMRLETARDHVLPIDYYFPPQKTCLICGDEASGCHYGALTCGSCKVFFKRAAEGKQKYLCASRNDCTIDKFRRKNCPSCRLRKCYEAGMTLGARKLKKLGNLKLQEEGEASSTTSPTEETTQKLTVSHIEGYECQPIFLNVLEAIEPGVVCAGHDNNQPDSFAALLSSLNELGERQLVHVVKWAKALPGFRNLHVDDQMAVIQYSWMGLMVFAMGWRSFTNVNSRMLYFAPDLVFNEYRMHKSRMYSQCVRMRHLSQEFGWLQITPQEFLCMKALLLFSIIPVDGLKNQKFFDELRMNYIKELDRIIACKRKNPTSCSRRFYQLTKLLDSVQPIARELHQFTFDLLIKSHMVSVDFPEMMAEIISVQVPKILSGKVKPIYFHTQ
Outline: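 Test compounds at 15 concentrations were incubated for 16hr with MDA-kb2 reporter cells in presence of 3.0uM nilutamide (final). Signal: ONE-Glo luciferase luminescence.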

[17] = qHTS assay to identify small molecule antagonists of the estrogen receptor beta (ER-beta) signaling pathway - cell viability counter screen (AID 1259382);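 note: HEK293T cells carrying ER-beta-UAS-bla reporter stimulated with estradiol; series mostly up to about 92 µM; nearly all actives have a fitted effect of over 55% in size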
Outline: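 In this multiplexed counter screen, cells were seeded at 2,000 per well in medium with 2% charcoal-stripped FBS and incubated 6 hr before compound and 1nM final E2 were added. Sixteen hours later, ATP-based luminescence reported viability.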

[18] = qHTS assay to identify small molecule agonists or antagonists of the thyroid stimulating hormone receptor (TSHR) signaling pathway - wild type cell line counter screen (AID 1259384; calls by dose curve)
Outline: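 Counter screen in untransfected Hek293: compounds (15-point titration, triplicate) plus phosphodiesterase inhibitor Ro20-1724 added after 18 h plating; 30 min RT. Intracellular cAMP via competitive d2/cryptate immunoassay, 1 h incubation.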

[19] = target: Thyrotropin receptor (Homo sapiens) (UniProt P16473); assay: qHTS assay to identify small molecule antagonists of the thyroid stimulating hormone receptor (TSHR) signaling pathway (AID 1259385; calls by dose curve; note: nearly all actives have a fitted effect of over 20% in size)
Thyrotropin receptor (Homo sapiens), sequence (P16473 whole entry, looked up): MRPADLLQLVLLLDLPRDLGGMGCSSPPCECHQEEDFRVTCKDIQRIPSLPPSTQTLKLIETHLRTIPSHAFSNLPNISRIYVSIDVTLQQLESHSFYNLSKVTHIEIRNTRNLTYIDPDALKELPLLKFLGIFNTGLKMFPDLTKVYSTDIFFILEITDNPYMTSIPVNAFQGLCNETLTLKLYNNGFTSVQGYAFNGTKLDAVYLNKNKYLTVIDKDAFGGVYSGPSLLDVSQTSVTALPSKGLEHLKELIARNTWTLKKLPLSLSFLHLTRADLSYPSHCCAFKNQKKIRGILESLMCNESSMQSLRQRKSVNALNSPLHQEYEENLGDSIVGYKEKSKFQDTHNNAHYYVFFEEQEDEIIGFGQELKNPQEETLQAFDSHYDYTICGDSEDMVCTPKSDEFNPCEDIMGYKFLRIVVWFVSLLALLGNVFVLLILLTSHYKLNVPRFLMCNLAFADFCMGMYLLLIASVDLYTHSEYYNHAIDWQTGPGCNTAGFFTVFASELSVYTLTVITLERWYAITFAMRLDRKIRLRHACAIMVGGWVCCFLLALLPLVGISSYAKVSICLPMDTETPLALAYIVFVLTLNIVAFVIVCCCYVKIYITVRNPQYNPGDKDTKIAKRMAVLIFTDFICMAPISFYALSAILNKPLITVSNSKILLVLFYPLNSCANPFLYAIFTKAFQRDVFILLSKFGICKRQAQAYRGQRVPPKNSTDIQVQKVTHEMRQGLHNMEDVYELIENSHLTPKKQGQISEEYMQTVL
Outline: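 Antagonist mode: compound-treated TSHR-expressing HEK293 cells were stimulated with 1.5 ng/mL TSH (final) in presence of Ro20-1724 for 30 min at RT. HTRF cAMP detection after 1 h; each compound tested at 15 concentrations, triplicate.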
% is set by controls: 0 for no effect and ±100 for the full control effect.

CC(C)CCOC(=O)CC(C)C
inactive: Potency [1] | Potency [2] | Potency [3] | Potency [4] | outcome [5] | Potency [6] | Potency [7] | Potency [8] | Potency [9] | outcome [10] | outcome [11] | outcome [12] | outcome [13]

C/C=C1\C(=O)C[C@H]2[C@@H]3CCC4=CC(=O)CC[C@]4(C)[C@H]3CC[C@]12C
active: Potency [1] 5.99 µM | Potency [15] 26.8 µM
inactive: outcome [14] | Potency [2] | Potency [3] | Potency [4] | outcome [5] | outcome [10] | outcome [11]

c1ccc(SCCSc2ccccc2)cc1
inactive: Potency [1] | outcome [14] | Potency [2] | Potency [3] | Potency [16] | Potency [17] | outcome [18] | outcome [5] | Potency [6] | Potency [8] | Potency [9] | outcome [10] | outcome [11] | outcome [12] | outcome [13]

FC(F)(F)C(F)(F)C(F)(F)C(F)(F)C(F)(F)C(F)(F)C(F)(F)C(F)(F)C(F)(F)C(F)(F)F
inactive: activation [14] -4.79% [at 8.39 µM] | activity, negative = inhibition [15] 3.92% [at 8.39 µM] | activity change, negative = cytotoxicity [2] 1.46% [at 8.39 µM] | activity change, negative = cytotoxicity [3] -0.929% [at 8.39 µM] | activity change, negative = cytotoxicity [17] -4.55% [at 8.39 µM] | cAMP activity change [18] 1.74% [at 8.39 µM] | activity change, negative = inhibition [19] -3.91% [at 8.39 µM] | activity change, negative = cytotoxicity [5] 4.74% [at 8.39 µM] | activation [6] 2.84% [at 8.39 µM] | activity change, negative = inhibition [7] 0.137% [at 8.39 µM] | activity change, negative = cytotoxicity [8] 3.97% [at 8.39 µM] | activity change, negative = cytotoxicity [9] 0% [at 8.39 µM] | viability change, negative = cytotoxic [10] -11.6% [at 6.97 µM] | activity change, negative = cytotoxicity [11] 13.6% [at 6.97 µM] | activation [12] 2.81% [at 6.97 µM] | activity, negative = inhibition [13] 0.552% [at 4.65 µM]

COc1cc(O)cc(O)c1
inactive: Potency [1] | Potency [2] | Potency [3] | Potency [17] | Potency [4] | outcome [18] | Potency [19] | outcome [5] | Potency [6] | Potency [7] | Potency [8] | Potency [9] | outcome [10] | outcome [11] | outcome [12]

CCCC=O
inactive: Potency [1] | outcome [14] | Potency [15] | Potency [2] | Potency [3] | Potency [17] | outcome [18] | Potency [19] | outcome [5] | Potency [6] | Potency [8] | outcome [10] | outcome [11] | outcome [12]

NCCN1CCNC1=O
inactive: Potency [1] | Potency [2] | Potency [3] | Potency [17] | Potency [4] | outcome [18] | Potency [19] | outcome [5] | Potency [6] | Potency [7] | Potency [8] | Potency [9] | outcome [11] | outcome [12]

Nc1ncnc2c1ncn2Cc1c(F)cccc1Cl
inactive: Potency [2] | Potency [3] | Potency [17] | Potency [4] | outcome [18] | Potency [19] | Potency [6] | Potency [7] | Potency [8] | Potency [9] | outcome [10] | outcome [11] | outcome [12] | outcome [13]

COCc1ccc(COC)cc1
inactive: Potency [1] | outcome [14] | Potency [2] | Potency [3] | Potency [17] | Potency [4] | Potency [6] | Potency [8] | Potency [9] | outcome [11] | outcome [12]

CC(=O)NC(Cc1ccccc1)C(=O)O (stereo not given)
inactive: Potency [1] | Potency [2] | Potency [3] | Potency [17] | Potency [4] | outcome [18] | Potency [19] | outcome [5] | Potency [6] | Potency [8] | Potency [9] | outcome [10] | outcome [12] | outcome [13]
